Measured values: PubChem BioAssay (NCATS)
Inconclusive results are not listed. The source made the active and inactive calls. The call rests on the fitted dose curve; in most records, active means well fitted cell-killing curve with a large enough effect; inconclusive means small, poorly fitted or top-dose-only effect, or effect the other way; inactive means flat fitted curve, though single readings scatter.

Assays:
Assay in all cases: Primary qHTS to identify gynecologic anti-cancer compounds using libraries of approved drugs and bioactive compounds (AID 1345084); further: nearly all actives have a fitted effect of over 55% in size
C33A = settings: Gynecologic cancer cell panel viability, ATPlite luminescence, 48 h; series mostly up to 57.5 µM
In short: (§1)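 ATP-based viability (ATPlite), 1,000 cells/well, 16 h pre-incubation, 48 h compound at 37 C, 5% CO2, 15 min RT before read.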

CAOV3 = settings: Gynecologic cancer cell panel viability, ATPlite luminescence, 48 h; series mostly up to 57.5 µM
In short: as §1

CASKI = settings: Gynecologic cancer cell panel viability, ATPlite luminescence, 48 h; series mostly up to 57.5 µM
In short: as §1

Es-2 = settings: Gynecologic cancer cell panel viability, ATPlite luminescence, 48 h; series mostly up to 57.5 µM
In short: as §1

HeLa = settings: Gynecologic cancer cell panel viability, ATPlite luminescence, 48 h; series mostly up to 57.5 µM
In short: as §1

Hek293T = settings: Gynecologic cancer cell panel viability, ATPlite luminescence, 48 h, control line for the selectivity index; series mostly up to 57.5 µM
In short: as §1

JEG-3 = settings: Gynecologic cancer cell panel viability, ATPlite luminescence, 48 h; series mostly up to 57.5 µM
In short: as §1

OV90 = settings: Gynecologic cancer cell panel viability, ATPlite luminescence, 48 h; series mostly up to 57.5 µM
In short: as §1

PA-1 = settings: Gynecologic cancer cell panel viability, ATPlite luminescence, 48 h; series mostly up to 57.5 µM
In short: as §1

Tov-21-G = settings: Gynecologic cancer cell panel viability, ATPlite luminescence, 48 h; series mostly up to 57.5 µM
In short: as §1

Tov112D = settings: Gynecologic cancer cell panel viability, ATPlite luminescence, 48 h; series mostly up to 57.5 µM
In short: as §1

SKOV3 = settings: Gynecologic cancer cell panel viability, ATPlite luminescence, 48 h; series mostly up to 57.5 µM
In short: as §1
On the % scale 0 is the no-effect control and ±100 the full control effect.

C=CC1(C)CC(OC(=O)/C(C)=C\COC(C)=O)C(C(=C)C(=O)O)C(O)C1C(=C)CO (stereo unspecified)
inactive: Potency (C33A) | Potency (CAOV3) | Potency (CASKI) | Potency (Es-2) | Potency (HeLa) | Potency (Hek293T) | Potency (JEG-3) | Potency (OV90) | Potency (PA-1) | Potency (Tov-21-G) | Potency (Tov112D)

CC(=O)O[C@@H]1[C@@H](OC(=O)/C=C/c2ccccc2)[C@@H](OC(C)=O)[C@H](O[C@H]2[C@@H]3C=CO[C@@H](O[C@@H]4O[C@H](CO)[C@@H](O)[C@H](O)[C@H]4O)[C@@H]3[C@@]3(CO)O[C@@H]23)O[C@H]1C
inactive: Potency (C33A) | Potency (CAOV3) | Potency (CASKI) | Potency (Es-2) | Potency (HeLa) | Potency (Hek293T) | Potency (JEG-3) | Potency (OV90) | Potency (SKOV3) | Potency (Tov-21-G) | Potency (Tov112D)

CC(C)c1cc(C(=O)N2CC[C@@H](NC(=O)C3CC3)C2)n[nH]1
inactive: Potency (C33A) | Potency (CAOV3) | Potency (CASKI) | Potency (Es-2) | Potency (HeLa) | Potency (Hek293T) | Potency (JEG-3) | Potency (OV90) | Potency (PA-1) | Potency (Tov-21-G) | Potency (Tov112D)

Nc1nc2c(c(N3CCNCC3)n1)CCC1=C2[C@@H]2CCCC[C@@H]2O1
inactive: Potency (C33A) | Potency (CAOV3) | Potency (CASKI) | Potency (Es-2) | Potency (HeLa) | Potency (Hek293T) | Potency (JEG-3) | Potency (OV90) | Potency (SKOV3) | Potency (Tov-21-G) | Potency (Tov112D)

CC(C)=CCC[C@](C)(O[C@@H]1O[C@H](CO[C@@H]2O[C@H](CO)[C@@H](O)[C@H](O)[C@H]2O)[C@@H](O)[C@H](O)[C@H]1O)C1CC[C@]2(C)[C@@H]1[C@H](O)CC1[C@@]3(C)CC[C@H](O[C@@H]4O[C@H](CO)[C@@H](O)[C@H](O)[C@H]4O[C@@H]4O[C@H](CO)[C@@H](O)[C@H](O)[C@H]4O)C(C)(C)[C@@H]3CC[C@]12C (stereo partly specified)
inactive: activity change, negative = cytotoxicity (C33A) 0.112% [at 11.6 µM] | activity change, negative = cytotoxicity (CAOV3) 10.1% [at 11.6 µM] | activity change, negative = cytotoxicity (CASKI) 27.8% [at 11.6 µM] | activity change, negative = cytotoxicity (Es-2) -0.241% [at 11.6 µM] | activity change, negative = cytotoxicity (HeLa) -0.531% [at 11.6 µM] | activity change, negative = cytotoxicity (Hek293T) -3.2% [at 11.6 µM] | activity change, negative = cytotoxicity (JEG-3) -5.88% [at 11.6 µM] | activity change, negative = cytotoxicity (OV90) 2.46% [at 11.6 µM] | activity change, negative = cytotoxicity (PA-1) 0.278% [at 11.6 µM] | activity change, negative = cytotoxicity (Tov-21-G) 1.55% [at 11.6 µM] | activity change, negative = cytotoxicity (Tov112D) 0.741% [at 11.6 µM]

Cc1c(C(=O)Nc2ccc(N3CC(C)OC(C)C3)nc2)cccc1-c1ccc(OC(F)(F)F)cc1 (stereo unspecified)
inactive: Potency (C33A) | Potency (CAOV3) | Potency (CASKI) | Potency (Es-2) | Potency (HeLa) | Potency (Hek293T) | Potency (JEG-3) | Potency (OV90) | Potency (PA-1) | Potency (Tov-21-G) | Potency (Tov112D)

C=C1CCC2C(C)(C)C(O)CCC2(C)C1CCC(C)CCOC(C)=O (stereo unspecified)
inactive: Potency (C33A) | Potency (CAOV3) | Potency (CASKI) | Potency (Es-2) | Potency (HeLa) | Potency (Hek293T) | Potency (JEG-3) | Potency (OV90) | Potency (Tov-21-G) | Potency (Tov112D)

C[C@@H]1CCC2C(C)(C)[C@H](O)CC[C@]2(C)[C@@]12Cc1c(O)cc3c(c1O2)CN([C@@H](CCC(=O)O)C(=O)O)C3=O (stereo partly specified)
inactive: Potency (C33A) | Potency (CAOV3) | Potency (CASKI) | Potency (Es-2) | Potency (HeLa) | Potency (Hek293T) | Potency (JEG-3) | Potency (OV90) | Potency (SKOV3) | Potency (Tov-21-G) | Potency (Tov112D)

Cc1[nH]nc(C(F)(F)F)c1Cc1sc2c(c1C(=O)N1C[C@](C)(O)CO1)c(=O)n(C)c(=O)n2C(C)C
inactive: Potency (C33A) | Potency (CAOV3) | Potency (CASKI) | Potency (Es-2) | Potency (HeLa) | Potency (Hek293T) | Potency (JEG-3) | Potency (OV90) | Potency (Tov-21-G) | Potency (Tov112D)

COc1cc2oc(-c3ccc(O)cc3O)cc2c(OC)c1CC=C(C)C
inactive: Potency (C33A) | Potency (CAOV3) | Potency (CASKI) | Potency (Es-2) | Potency (HeLa) | Potency (Hek293T) | Potency (JEG-3) | Potency (OV90) | Potency (SKOV3) | Potency (Tov-21-G) | Potency (Tov112D)

Cc1cc(C(=O)Nc2cccc(C(=O)Nc3cccc(C(F)(F)F)c3)c2)on1
inactive: Potency (C33A) | Potency (CAOV3) | Potency (CASKI) | Potency (Es-2) | Potency (HeLa) | Potency (Hek293T) | Potency (JEG-3) | Potency (OV90) | Potency (PA-1) | Potency (Tov112D)

CC(C)c1nnc(-c2ccc(-c3ccccc3)nc2)n1-c1cccc2nonc12
inactive: Potency (C33A) | Potency (CAOV3) | Potency (CASKI) | Potency (Es-2) | Potency (HeLa) | Potency (Hek293T) | Potency (JEG-3) | Potency (OV90) | Potency (PA-1) | Potency (Tov112D)

CC(CCC1(O)OC2CC3C4CCC5CC(O[C@@H]6O[C@H](CO)[C@@H](O)[C@H](O)[C@H]6O[C@@H]6O[C@@H](C)[C@H](O)[C@@H](O)[C@H]6O)C(O)CC5(C)C4CCC3(C)C2C1C)CO[C@@H]1O[C@H](CO)[C@@H](O)[C@H](O)[C@H]1O (stereo partly specified)
inactive: activity change, negative = cytotoxicity (C33A) 3.88% [at 11.6 µM] | activity change, negative = cytotoxicity (CAOV3) -13.8% [at 11.6 µM] | activity change, negative = cytotoxicity (CASKI) -0.222% [at 11.6 µM] | activity change, negative = cytotoxicity (Es-2) -3.1% [at 11.6 µM] | activity change, negative = cytotoxicity (HeLa) 3.09% [at 11.6 µM] | activity change, negative = cytotoxicity (Hek293T) 17.8% [at 11.6 µM] | activity change, negative = cytotoxicity (JEG-3) -0.873% [at 11.6 µM] | activity change, negative = cytotoxicity (OV90) 22.7% [at 11.6 µM] | activity change, negative = cytotoxicity (SKOV3) 3.64% [at 11.6 µM] | activity change, negative = cytotoxicity (Tov-21-G) 6.58% [at 11.6 µM] | activity change, negative = cytotoxicity (Tov112D) 18.3% [at 11.6 µM]

COCCOc1cnc2ccn([C@H](C)c3nnc4c(F)cc(-c5cnn(C)c5)cn34)c(=O)c2c1
inactive: Potency (C33A) | Potency (CAOV3) | Potency (CASKI) | Potency (Es-2) | Potency (HeLa) | Potency (Hek293T) | Potency (JEG-3) | Potency (OV90) | Potency (SKOV3) | Potency (Tov-21-G) | Potency (Tov112D)

C=C1CCC2C(C)(C)CCC[C@]2(C)[C@H]1C/C=C(\CO)C(=O)C(=O)O (stereo partly specified)
inactive: Potency (C33A) | Potency (CAOV3) | Potency (CASKI) | Potency (Es-2) | Potency (HeLa) | Potency (Hek293T) | Potency (JEG-3) | Potency (OV90) | Potency (SKOV3) | Potency (Tov-21-G) | Potency (Tov112D)
